# Assay results reported in article PMC3218832.
# Tests used:
# Test in all cases: protein binding microarray; high values mean tight binding
# Conditions in all cases: dsDNA, one strand shown
# [1] = molecular target: RELARELA (p65 homodimer) (Homo sapiens, UniProt Q04206 1-307)
# [2] = molecular target: p50p50 homodimer (Homo sapiens, UniProt P19838 7-356)
# [3] = molecular target: T1, p52p52 homodimer (Homo sapiens, UniProt Q00653 4-332)
# T1 sequence: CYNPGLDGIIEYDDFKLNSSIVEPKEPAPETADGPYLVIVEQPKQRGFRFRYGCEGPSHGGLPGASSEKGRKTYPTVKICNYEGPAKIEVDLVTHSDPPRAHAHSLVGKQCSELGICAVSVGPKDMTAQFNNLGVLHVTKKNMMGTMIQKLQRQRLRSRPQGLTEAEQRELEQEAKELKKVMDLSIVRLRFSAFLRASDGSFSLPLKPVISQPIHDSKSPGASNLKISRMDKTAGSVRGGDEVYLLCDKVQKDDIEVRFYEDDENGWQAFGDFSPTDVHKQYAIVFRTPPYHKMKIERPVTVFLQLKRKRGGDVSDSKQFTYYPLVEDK
# [4] = molecular target: RELA (p65) subunit of heterodimer;p50 subunit (Homo sapiens;Homo sapiens, UniProt Q04206;P19838 1-307;7-356)
# [5] = molecular target: RELA (p65) subunit of heterodimer;p52 subunit (Homo sapiens;Homo sapiens, UniProt Q04206;Q00653 1-307;4-332)
# [6] = molecular target: RELB subunit;p50 subunit (Homo sapiens;Homo sapiens, UniProt Q01201;P19838 120-401;7-356)
# [7] = molecular target: T2, RELB subunit;p52 subunit (Homo sapiens;Homo sapiens, UniProt Q01201;Q00653 120-401;4-332)
# T2 sequence 1: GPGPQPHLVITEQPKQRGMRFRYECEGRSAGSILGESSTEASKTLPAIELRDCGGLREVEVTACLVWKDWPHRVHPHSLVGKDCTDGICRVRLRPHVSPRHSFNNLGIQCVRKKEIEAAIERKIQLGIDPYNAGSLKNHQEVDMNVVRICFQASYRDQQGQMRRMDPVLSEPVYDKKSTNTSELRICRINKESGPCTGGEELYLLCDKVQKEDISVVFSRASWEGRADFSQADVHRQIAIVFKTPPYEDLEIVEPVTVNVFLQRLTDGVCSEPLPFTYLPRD
# T2 sequence 2: T1 sequence
# [8] = molecular target: C-Rel subunit;p50 subunit (Homo sapiens;Homo sapiens, UniProt Q04864;P19838 1-285;7-356)
# [9] = molecular target: T3, C-Rel subunit;p52 subunit (Homo sapiens;Homo sapiens, UniProt Q04864;Q00653 1-285;4-332)
# T3 sequence 1: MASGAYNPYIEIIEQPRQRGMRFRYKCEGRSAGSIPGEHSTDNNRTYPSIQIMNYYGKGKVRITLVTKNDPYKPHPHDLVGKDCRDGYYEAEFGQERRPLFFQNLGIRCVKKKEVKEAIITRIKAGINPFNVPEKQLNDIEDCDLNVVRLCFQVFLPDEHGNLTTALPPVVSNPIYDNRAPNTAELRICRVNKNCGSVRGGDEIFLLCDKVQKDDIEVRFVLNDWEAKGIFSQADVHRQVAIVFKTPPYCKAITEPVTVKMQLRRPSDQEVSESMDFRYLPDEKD
# T3 sequence 2: T1 sequence
# Sequence of RELA (p65) subunit of heterodimer;p50 subunit (Q04206 1-307, chain 1 of 2): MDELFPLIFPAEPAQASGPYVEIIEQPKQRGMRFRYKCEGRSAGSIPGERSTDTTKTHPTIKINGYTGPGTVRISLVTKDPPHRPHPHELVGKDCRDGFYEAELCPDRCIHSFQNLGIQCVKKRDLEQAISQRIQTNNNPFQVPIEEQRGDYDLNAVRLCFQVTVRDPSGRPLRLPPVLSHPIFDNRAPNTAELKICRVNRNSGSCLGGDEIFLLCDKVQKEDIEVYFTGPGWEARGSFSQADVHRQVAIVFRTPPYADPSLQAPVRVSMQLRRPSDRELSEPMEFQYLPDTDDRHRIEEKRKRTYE
# Sequence of RELA (p65) subunit of heterodimer;p50 subunit (P19838 7-356, chain 2 of 2): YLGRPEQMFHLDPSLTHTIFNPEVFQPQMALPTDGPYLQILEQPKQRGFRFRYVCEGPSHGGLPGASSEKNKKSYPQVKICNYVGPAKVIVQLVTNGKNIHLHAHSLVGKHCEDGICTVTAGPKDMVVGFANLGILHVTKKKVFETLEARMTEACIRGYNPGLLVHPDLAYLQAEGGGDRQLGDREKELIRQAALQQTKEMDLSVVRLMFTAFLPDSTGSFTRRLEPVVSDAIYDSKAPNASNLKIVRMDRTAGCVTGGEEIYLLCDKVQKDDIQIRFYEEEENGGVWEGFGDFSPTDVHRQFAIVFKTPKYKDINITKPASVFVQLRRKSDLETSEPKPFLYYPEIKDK
# Sequence of RELARELA (p65 homodimer) (Q04206 1-307): as the sequence (Q04206 1-307, chain 1 of 2) above
# Sequence of p50p50 homodimer (P19838 7-356): as the sequence (P19838 7-356, chain 2 of 2) above
Sequence,binding signal [1] [z-score],binding signal [2] [z-score],binding signal [3] [z-score],binding signal [4] [z-score],binding signal [5] [z-score],binding signal [6] [z-score],binding signal [7] [z-score],binding signal [8] [z-score],binding signal [9] [z-score]
GGGTGGGCCCT,0.392,-0.139,-0.133,-0.0704,-0.184,-0.392,-0.318,-0.304,0.357
GAGTGCCCCCT,-0.00724,1.11,0.614,0.954,0.871,0.913,1.16,0.836,0.745
AAGTATTCCCT,0.729,0.846,0.794,0.606,0.612,0.683,0.852,0.812,0.523
AGGGGACTCCC,1.57,0.939,2.92,2.01,2.28,1.82,2.3,1.9,2.77
AGGAGCCTCCC,-0.27,-0.831,-0.599,-0.748,-0.852,-0.76,-0.789,-0.995,-0.719
CAAAGCGTCCT,-0.639,-1.46,-0.572,-0.956,-0.873,-0.99,-0.804,-1.53,-0.973
AAGAGATCCCT,-0.452,-0.0204,-0.142,-0.376,-0.411,0.117,-0.279,-0.41,-0.484
CGGTTTTTCCC,3.71,0.935,2.66,1.81,1.88,1.05,1.78,1.57,2.3
AAGGATATCCT,-0.125,-1.04,-0.548,-0.853,-0.906,-0.945,-0.859,-1.41,-0.843
CAATACGCCCC,0.0573,0.196,0.145,0.039,0.0537,0.204,0.503,0.297,0.13
CGGTGTACCCT,-0.287,-0.0219,0.0503,-0.317,-0.282,-0.0463,-0.155,-0.172,-0.317
AGAATTTCCCC,3.09,1.24,2.64,2.2,2.3,2.59,2.28,1.85,2.29
CAGAAGGCCCC,-0.908,-0.224,-0.259,-0.114,-0.223,-0.248,-0.262,-0.241,-0.183
AGGAGCGCCCC,-0.227,-0.229,0.018,0.186,0.348,-0.0805,0.162,0.0948,0.277
CGGTAGCCCCT,0.0258,0.991,0.543,0.402,0.598,0.503,0.728,0.38,0.45
